Here are results for 39 compounds from paper PMC6212833.

The campaign covered roughly 2,000 compounds. About 15 (0.8%) showed an effect of 50% or more. Many of the other results were omitted from the sample, so strong results are more common in it than they were.

This assay concerns Balamuthia mandrillaris (ATCC PRA-291) trophozoites, axenic culture. Kind of assay: primary screen, percent inhibition; higher = more effect of the substance.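 Note: 0% = vehicle wells and 100% = lysate wells.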 The settings on record: 20 µM. On the procedure:
Screening of a clinically approved library of compounds, compiled by the Small Molecule Discovery Center (SMDC) at the UCSF, was completed at 20 µM in 0.2% DMSO. All 2,177 drugs in the library were stored as 10 mM stocks dissolved in 100% DMSO (Sigma-Aldrich) at −20°C. B. mandrillaris amoebae were resuspended in axenic medium and distributed into opaque 384-well plates (Corning) at a density of 3,000 amoebae per well using a BioMek NX liquid handler. Negative-control wells were treated with vehicle only (0.2% DMSO in axenic medium), and positive-control wells simulating total destruction of amoebae were seeded with amoeba lysate generated by 3 consecutive freeze-thaw cycles. Following 72 h of incubation, 30 µl of CellTiter Glo reagent (CTG; Promega) was added to each well. The luminescence was measured with a Promega GloMax-Multi+ plate reader at 2, 4, and 8 h after CTG addition. […] The B-score, representing a plate-based statistical approach for correcting row, column, and edge effects, was also calculated for each compound in the library (75).
In general, % Inhibition refers to the drop in the measured response relative to a control, in per cent. As to `CC(=O)S[C@@H]1CC2=CC(=O)CC[C@]2(C)[C@H]2CC[C@@]3(C)[C@@H](CC[C@@]34CCC(=O)O4)C12` (stereo partly drawn), the “% Inhibition” value was determined as 28%.

Consider `COc1ccc(OC)c(C(O)C(C)N)c1` (stereo not drawn), for which the “% Inhibition” value stood at 16.7%.

On to `Cc1ccc(S(=O)(=O)NC(=O)NN2CC3CCCC3C2)cc1` (stereo not drawn), for which the “% Inhibition” value came to 10.2%.

In the case of `CO/N=C(\C(=O)N[C@@H]1C(=O)N2C(C(=O)O)=C(COC(N)=O)CS[C@H]12)c1ccco1`, the “% Inhibition” value was 11.5%.

For the compound `Cc1cc2c(cc1S(N)(=O)=O)S(=O)(=O)CCC2`, the “% Inhibition” value is recorded as 25.8%.

Consider `CCN(CC)C(=O)C1CN2CCc3cc(OC)c(OC)cc3C2CC1OC(C)=O` (stereo not drawn), for which the “% Inhibition” value is on record as 18.9%.

On to `CCCCC(=O)N(Cc1ccc(-c2ccccc2-c2nn[nH]n2)cc1)[C@H](C(=O)O)C(C)C`, for which the “% Inhibition” value is on record as 21.1%.

For `CC(C)/N=C(N)/N=C(\N)Nc1ccc(Cl)cc1` [131550-L3], the “% Inhibition” value is 10.7%.

With `CC1(C)S[C@@H]2[C@H](NC(=O)[C@H](NC(=O)N3CCN(S(C)(=O)=O)C3=O)c3ccccc3)C(=O)N2[C@H]1C(=O)O`, the “% Inhibition” value is 18.9%.

Take `C=Cc1c(C)c2cc3[nH]c(cc4nc(cc5nc(cc1[nH]2)C(C)=C5CCC(=O)O)C(CCC(=O)O)=C4C)c(C)c3C=C`: the “% Inhibition” value stood at 5.79%.

As for `CN(C)CCOC(c1ccc(Cl)cc1)c1ccccn1` (stereo not drawn), the “% Inhibition” value is on record as 7.85%.

Turning to `CCN1CCN(C(=O)N[C@@H](C(=O)N[C@@H]2C(=O)N3C(C(=O)O)=C(CSc4nnnn4C)CS[C@H]23)c2ccc(O)cc2)C(=O)C1=O`, the “% Inhibition” value is on record as 19.8%.

`CC(C)/N=C(N)/N=C(\N)Nc1ccc(Cl)cc1` [131550-L2]: the “% Inhibition” value was 9.42%.

`CC(=O)/N=c1\sc(S(N)(=O)=O)nn1C`: the “% Inhibition” value is on record as 11.1%.

For `OC[C@H]1O[C@@](CO)(OC[C@@]2(O)O[C@H](CO)[C@@H](O)[C@@H]2O)[C@@H](O)[C@@H]1O`, the “% Inhibition” value is listed as 26.1%.

On to `COc1cc2nc(N(C)CCCNC(=O)C3CCCO3)nc(N)c2cc1OC` (stereo not drawn), for which the “% Inhibition” value turned out to be 24.3%.

For `CN1C2CCC1CC(OC(=O)[C@H](CO)c1ccccc1)C2` (stereo partly drawn), the “% Inhibition” value is 23%.

For the compound `CC(=O)OCC(=O)[C@@]1(O)CC[C@H]2[C@@H]3CCC4=CC(=O)CC[C@]4(C)[C@@]3(F)[C@@H](O)C[C@@]21C`, the “% Inhibition” value came to 17.7%.

For the compound `CCN(CC)CCOC(=O)C(Cc1cccc2ccccc12)CC1CCCO1` (stereo not drawn), the “% Inhibition” value is 24.5%.

In the case of `CCC1(CC)C(=O)C=CNC1=O`, the “% Inhibition” value amounted to 27.7%.

In the case of `CC(CC(C(N)=O)(c1ccccc1)c1ccccc1)N(C)C` (stereo not drawn), the “% Inhibition” value came to 14.2%.

As to `Cc1c(NC(=O)c2cccnc2)c(=O)n(-c2ccccc2)n1C`, the “% Inhibition” value is 70.2%.

For `C/C=C(/C)C(=O)O[C@@H]1[C@H](OC(C)=O)[C@@]2(CO)C(CC1(C)C)C1=CCC3[C@@]4(C)CC[C@H](O[C@@H]5O[C@H](C(=O)O)[C@@H](O[C@@H]6O[C@H](CO)[C@@H](O)[C@H](O)[C@H]6O)[C@H](O)[C@H]5O[C@@H]5O[C@H](CO)[C@@H](O)[C@H](O)[C@H]5O)[C@](C)(CO)C4CC[C@@]3(C)[C@]1(C)C[C@H]2O` (stereo partly drawn), the “% Inhibition” value is 3.82%.

`CC1=C(CC(=O)O)c2cc(F)ccc2/C1=C\c1ccc(S(C)(=O)=O)cc1`: the “% Inhibition” value stood at 12.2%.

For the compound `C[C@@H](O)[C@H]1C(=O)N2C(C(=O)O)=C(S[C@@H]3CN[C@H](C(=O)Nc4cccc(C(=O)O)c4)C3)[C@H](C)[C@H]12`, the “% Inhibition” value came to 10.5%.

In the case of `N=C(N)NCC1COC2(CCCCC2)O1` (stereo not drawn), the “% Inhibition” value worked out at 21.2%.

With `CN(C)C(=O)Oc1cc(OC(=O)N(C)C)cc(C(O)CNC(C)(C)C)c1` (stereo not drawn) [255708-L4], the “% Inhibition” value is 12%.

Consider `Clc1ccc(C(Cn2ccnc2)OCc2ccsc2Cl)c(Cl)c1` (stereo not drawn) [735884-L3], for which the “% Inhibition” value amounted to 5.23%.

With `CC(C)OC(=O)CCC/C=C\C[C@@H]1[C@@H](CC[C@@H](O)CCc2ccccc2)[C@H](O)C[C@@H]1O`, the “% Inhibition” value was 12.8%.

As to `COc1ccc(CC2c3cc(OC)c(OC)cc3CC[N+]2(C)CCC(=O)OCCCCCOC(=O)CC[N+]2(C)CCc3cc(OC)c(OC)cc3C2Cc2ccc(OC)c(OC)c2)cc1OC` (stereo not drawn) [756849-L2], the “% Inhibition” value came to 13.9%.

With `C[C@H](CCC(=O)O)[C@H]1CCC2C3C(=O)CC4CC(=O)CC[C@]4(C)C3CC(=O)[C@@]21C` (stereo partly drawn), the “% Inhibition” value is listed as 17.3%.

Turning to `COCCCOc1cc(C[C@@H](C[C@H](N)[C@@H](O)C[C@H](C(=O)NCC(C)(C)C(N)=O)C(C)C)C(C)C)ccc1OC`, the “% Inhibition” value amounted to -4.92%.

On to `Cc1cc(N)c2ccccc2[n+]1CCCCCCCCCC[n+]1c(C)cc(N)c2ccccc21`, for which the “% Inhibition” value is on record as 69%.

`CO[C@@H]1[C@@H](O[C@@H]2O[C@H](C)[C@@H](O[C@H]3C[C@@](C)(O)[C@H](O)[C@H](C)O3)[C@H](N(C)C)[C@H]2O)[C@@H](CC=O)C[C@@H](C)[C@@H](O[C@H]2CC[C@H](N(C)C)[C@@H](C)O2)/C=C/C=C/C[C@H](C)OC(=O)C[C@H]1O`: the “% Inhibition” value was 4.48%.

Take `CC(=O)[C@H]1CC[C@H]2[C@@H]3CC=C4C[C@@H](OC(=O)CCC(=O)O)CC[C@]4(C)[C@H]3CC[C@]12C`: the “% Inhibition” value is -6.88%.

For `Cc1nnc2n1-c1ccc(Cl)cc1C(c1ccccc1)=NC2`, the “% Inhibition” value amounted to -8.66%.

As to `CCC1C(C)=NN=C(c2ccc(OC)c(OC)c2)c2cc(OC)c(OC)cc21` (stereo not drawn), the “% Inhibition” value amounted to 11.9%.

For `CNC1(c2ccccc2Cl)CCCCC1=O` (stereo not drawn), the “% Inhibition” value is 1.15%.

As for `CCN(CC)CCNc1ccc(CO)c2sc3ccccc3c(=O)c12`, the “% Inhibition” value is 0.0147%.
